In PubChem BioAssay (EPA / NIEHS):
“And” between values parts separate entries of the source, which are not always exact repeats. Identical values can stand only once. Inconclusive results are not listed. The source made the active and inactive calls. Rule for the calls, unless noted: active = hit-call score of the fitted dose curve at least 0.9, where 1 is the maximum; inactive = score below 0.9.

Legend:
[1] = target: Retinoic acid receptor RXR-alpha (Homo sapiens) (UniProt P19793); test: ATG_RXRa_TRANS: Attagene TRANS-FACTORIAL HepG2 Assay for human Retinoid X Receptor alpha (RXRa) (AID 2283012; active = hit-call score of the fitted dose curve at least 0.9, where 1 is the maximum)
Summary of the method: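 TRANS format reporting activity of exogenous RXRa-Gal4 chimera in transiently transfected HepG2, 24 h exposure. Reporter transcripts quantified by RT-PCR with capillary electrophoresis, with gain of signal scored relative to DMSO.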

[2] = target: human Retinoid X Receptor beta (RXRb), RXRB (gene 6257) (UniProt P28702); test: ATG_RXRb_TRANS: Attagene TRANS-FACTORIAL HepG2 Assay for human Retinoid X Receptor beta (RXRb) (AID 2283013; active = hit-call score of the fitted dose curve at least 0.9, where 1 is the maximum)
Summary of the method: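 Readout is reporter transcript induction after 24 h dosing. It is measured by RT-PCR of total RNA followed by fluorescent capillary electrophoresis. HepG2 liver cells carry transfected multiple reporter units driven by an exogenous RXRb-Gal4 fusion; activity is relative to DMSO.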

[3] = read-out: E-selectin (Homo sapiens) (UniProt P16581); test: BSK_3C_Eselectin: BioMAP Diversity Plus: 3C Assay for Eselectin Biomarker Activity (AID 2283015); settings: primary human endothelial cells (HUVEC); actives raise or lower the signal;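 note: cell surface E-selectin protein quantified by ELISA 24 h after dosing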
Summary of the method: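 E-selectin ELISA readout, fitted bidirectionally relative to DMSO, taken 24 h post-dosing in HUVEC cultures of the 3C system. Overt cytotoxicity tracked with sulforhodamine B staining of parallel wells.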

[4] = read-out: Interleukin-1 alpha (IL1a), IL1A (gene 3552); test: BSK_BE3C_IL1a: BioMAP Diversity Plus: BE3C Assay for Interleukin-1 alpha (IL1a) Biomarker Activity (AID 2283016); settings: primary human bronchial epithelial cells; actives raise or lower the signal
Summary of the method: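 IL-1a measured by ELISA after 24 h treatment of human primary bronchial epithelial cells, with gain or loss of signal fitted versus DMSO. Parallel cultures stained with SRB gauge overt cytotoxicity.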

[5] = read-out: Monocyte Chemoattractant Protein-1 (MCP1), CCL2 (gene 6347); test: BSK_3C_MCP1: BioMAP Diversity Plus: 3C Assay for Monocyte Chemoattractant Protein-1 (MCP1) Biomarker Activity (AID 2283017); settings: primary human endothelial cells (HUVEC); actives raise or lower the signal
Summary of the method: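 MCP-1 was measured by ELISA 24 h after dosing in primary HUVEC 3C cultures and fitted in both directions relative to DMSO; cytotoxicity was checked by SRB total-protein staining in parallel wells.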

[6] = read-out: Monocyte Chemoattractant Protein-1 (MCP1), CCL2 (gene 6347); test: BSK_4H_MCP1: BioMAP Diversity Plus: 4H Assay for Monocyte Chemoattractant Protein-1 (MCP1) Biomarker Activity (AID 2283018); settings: primary human endothelial cells (HUVEC); actives raise or lower the signal
Summary of the method: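 ELISA of MCP-1 (CCL2) 24 h after chemical dosing of HUVEC in the BioMAP 4H system. Gain or loss versus DMSO fitted; parallel SRB staining (560 nm) tracked overt cytotoxicity.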

[7] = read-out: Human Leukocyte Antigen - DR isotype (HLADR), HLA-DRA (gene 3122); test: BSK_3C_HLADR: BioMAP Diversity Plus: 3C Assay for Human Leukocyte Antigen - DR isotype (HLADR) Biomarker Activity (AID 2283019); settings: primary human endothelial cells (HUVEC); actives raise or lower the signal
Summary of the method: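 Bidirectional fitting against DMSO was applied to the HLA-DR ELISA signal from human umbilical vein endothelial cells, 24 h post-dose. Cytotoxicity came from parallel SRB total-protein staining; 3C proliferation was counted by SRB at 48 h.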

[8] = read-out: Interleukin-8 (IL8), CXCL8 (gene 3576); test: BSK_3C_IL8: BioMAP Diversity Plus: 3C Assay for Interleukin-8 (IL8) Biomarker Activity (AID 2283020); settings: primary human endothelial cells (HUVEC); actives raise or lower the signal
Summary of the method: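 IL-8 was measured by ELISA in HUVEC cultures 24 h after chemical dosing, with gain or loss of signal fitted relative to DMSO. Parallel SRB total-protein staining tracked overt cytotoxicity.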

[9] = read-out: Monokine induced gamma interferon (MIG), CXCL9 (gene 4283); test: BSK_3C_MIG: BioMAP Diversity Plus: 3C Assay for Monokine induced gamma interferon (MIG) Biomarker Activity (AID 2283021); settings: primary human endothelial cells (HUVEC); actives raise or lower the signal
Summary of the method: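 ELISA measurement of MIG in human umbilical vein endothelial cells 24 h after treatment. Cytotoxicity tracked by SRB staining in parallel cultures; gain or loss of signal fitted relative to DMSO.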

[10] = BSK_3C_SRB: Viability Assessment in the BioMAP Diversity Plus: 3C Assay (AID 2283023); settings: primary human endothelial cells (HUVEC);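 note: fitted both ways against DMSO so a hit may be signal rise or drop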
Summary of the method: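 Cytotoxicity readout in parallel HUVEC 3C cultures: after 24 h compound exposure, cells fixed with 10% TCA, stained with 0.1% SRB and read at 560 nm. Gain or loss relative to DMSO fitted.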

[11] = read-out: Matrix Metallopeptidase 1 (MMP1), MMP1 (gene 4312); test: BSK_BE3C_MMP1: BioMAP Diversity Plus: BE3C Assay for Matrix Metallopeptidase 1 (MMP1) Biomarker Activity (AID 2283024); settings: primary human bronchial epithelial cells; actives raise or lower the signal
Summary of the method: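 ELISA measurement of MMP-1 after 24 h compound exposure of primary human bronchial epithelial cells. Changes in either direction fitted relative to DMSO; parallel SRB staining checked overt cytotoxicity.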

[12] = read-out: Pselectin, SELP (gene 6403); test: BSK_4H_Pselectin: BioMAP Diversity Plus: 4H Assay for Pselectin Biomarker Activity (AID 2283026); settings: primary human endothelial cells (HUVEC); actives raise or lower the signal
Summary of the method: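 ELISA of surface P-selectin on HUVEC, 24 h after dosing, with parallel SRB staining (0.1% after 10% TCA fixation, 560 nm) for overt cytotoxicity. Activity fitted in both directions relative to DMSO.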

[13] = BSK_4H_SRB: Viability Assessment in the BioMAP Diversity Plus: 4H Assay (AID 2283027); settings: primary human endothelial cells (HUVEC);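 note: cells exposed to compound for 24 h before staining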
Summary of the method: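 HUVEC, 24 h post-dose; 10% TCA fix, 0.1% SRB stain, A560 nm. Total protein = overt cytotoxicity, parallel to biomarker read. Bidirectional fit vs DMSO baseline.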

[14] = BSK_BE3C_SRB: Viability Assessment in the BioMAP Diversity Plus: BE3C Assay (AID 2283028); settings: primary human bronchial epithelial cells
Summary of the method: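 Cytotoxicity read-out: SRB (0.1%) staining of TCA-fixed (10%) human lung bronchial epithelial cells, absorbance 560 nm, 24 h post-dosing. Curves fitted both directions relative to DMSO.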

[15] = target: human Vitamin D Receptor (VDR), VDR (gene 7421) (UniProt P11473); test: ATG_VDR_TRANS: Attagene TRANS-FACTORIAL HepG2 Assay for human Vitamin D Receptor (VDR) (AID 2283022; active = hit-call score of the fitted dose curve at least 0.9, where 1 is the maximum)
Summary of the method: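 Transactivation by an exogenous VDR-Gal4 chimera in transiently transfected HepG2 cells was measured as reporter transcript level 24 hours after chemical treatment. RT-PCR products were analysed by capillary electrophoresis and fitted in the positive direction relative to DMSO.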

[16] = BSK_3C_Vis: BioMAP Diversity Plus: 3C Assay for Morphology Visualization (AID 2283025); settings: primary human endothelial cells (HUVEC);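 note: fitted both ways so gain or loss versus DMSO counts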;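 for AC50: light microscopy image of cell morphology used as background control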
Summary of the method: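 Light-microscopy visualization of HUVEC cultures at 24 h post-treatment, with DMSO as baseline for bidirectional fitting.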

[17] = read-out: Thrombomodulin, THBD (gene 7056); test: BSK_3C_Thrombomodulin: BioMAP Diversity Plus: 3C Assay for Thrombomodulin Biomarker Activity (AID 2283029); settings: primary human endothelial cells (HUVEC); actives raise or lower the signal
Summary of the method: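 ELISA measurement of thrombomodulin on HUVEC surface 24 h after chemical dosing; activity fitted in both directions relative to DMSO vehicle.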

[18] = target: human Thyroid Receptor alpha (THRa1), THRA (gene 7067) (UniProt P10827); test: ATG_THRa1_TRANS: Attagene TRANS-FACTORIAL HepG2 Assay for human Thyroid Receptor alpha (THRa1) (AID 2283014; active = hit-call score of the fitted dose curve at least 0.9, where 1 is the maximum)
Summary of the method: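 Transcripts from GAL4-UAS-driven reporters, measured after 24 h compound exposure by RT-PCR plus capillary electrophoresis of 6-FAM-labeled fragments, were fitted for gain of signal relative to DMSO. Cells: transiently transfected HepG2 expressing NR-Gal4 chimeras.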

[19] = target: human RAR-related Orphan Receptor gamma (RORg), RORC (gene 6097) (UniProt P51449); test: ATG_RORg_TRANS: Attagene TRANS-FACTORIAL HepG2 Assay for human RAR-related Orphan Receptor gamma (RORg) (AID 2283011; active = hit-call score of the fitted dose curve at least 0.9, where 1 is the maximum)
Summary of the method: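 Reporter transcripts from a transfected RORg-GAL4 chimera in HepG2 cells were quantified 24 h after dosing by RT-PCR, 6-FAM labelling, HpaI digestion and capillary electrophoresis; increases over DMSO baseline were fitted.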

Measured: AC50

Sequence of Retinoic acid receptor RXR-alpha (Homo sapiens) (P19793 whole entry, looked up, the tested form may be a part): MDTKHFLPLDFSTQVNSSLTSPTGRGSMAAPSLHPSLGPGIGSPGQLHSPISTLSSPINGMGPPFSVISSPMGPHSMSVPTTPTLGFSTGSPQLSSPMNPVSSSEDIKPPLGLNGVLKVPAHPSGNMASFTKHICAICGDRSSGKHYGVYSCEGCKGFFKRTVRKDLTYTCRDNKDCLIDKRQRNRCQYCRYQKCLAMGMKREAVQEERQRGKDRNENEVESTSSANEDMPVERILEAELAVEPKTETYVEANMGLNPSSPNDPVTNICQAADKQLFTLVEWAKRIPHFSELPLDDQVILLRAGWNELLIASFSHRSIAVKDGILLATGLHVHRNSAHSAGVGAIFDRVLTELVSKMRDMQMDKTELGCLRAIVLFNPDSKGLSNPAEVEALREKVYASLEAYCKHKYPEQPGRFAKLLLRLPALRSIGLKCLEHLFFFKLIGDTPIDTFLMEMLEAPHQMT
Sequence of human Retinoid X Receptor beta (RXRb), RXRB (gene 6257) (P28702 whole entry, looked up, the tested form may be a part): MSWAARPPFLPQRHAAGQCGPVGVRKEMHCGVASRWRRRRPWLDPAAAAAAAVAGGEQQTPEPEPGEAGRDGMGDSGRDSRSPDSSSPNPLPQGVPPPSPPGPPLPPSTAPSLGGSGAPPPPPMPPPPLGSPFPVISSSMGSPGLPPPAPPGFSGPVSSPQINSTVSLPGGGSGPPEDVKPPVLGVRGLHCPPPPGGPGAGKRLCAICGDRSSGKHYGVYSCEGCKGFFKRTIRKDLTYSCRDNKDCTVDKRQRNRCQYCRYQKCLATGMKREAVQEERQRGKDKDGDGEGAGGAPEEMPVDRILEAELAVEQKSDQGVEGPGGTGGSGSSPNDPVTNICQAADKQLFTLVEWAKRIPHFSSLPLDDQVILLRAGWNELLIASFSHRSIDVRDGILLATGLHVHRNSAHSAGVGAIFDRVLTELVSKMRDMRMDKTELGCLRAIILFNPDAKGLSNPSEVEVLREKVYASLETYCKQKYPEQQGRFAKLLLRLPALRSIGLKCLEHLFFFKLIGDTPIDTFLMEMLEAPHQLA
Sequence of E-selectin (Homo sapiens) (P16581 whole entry, looked up): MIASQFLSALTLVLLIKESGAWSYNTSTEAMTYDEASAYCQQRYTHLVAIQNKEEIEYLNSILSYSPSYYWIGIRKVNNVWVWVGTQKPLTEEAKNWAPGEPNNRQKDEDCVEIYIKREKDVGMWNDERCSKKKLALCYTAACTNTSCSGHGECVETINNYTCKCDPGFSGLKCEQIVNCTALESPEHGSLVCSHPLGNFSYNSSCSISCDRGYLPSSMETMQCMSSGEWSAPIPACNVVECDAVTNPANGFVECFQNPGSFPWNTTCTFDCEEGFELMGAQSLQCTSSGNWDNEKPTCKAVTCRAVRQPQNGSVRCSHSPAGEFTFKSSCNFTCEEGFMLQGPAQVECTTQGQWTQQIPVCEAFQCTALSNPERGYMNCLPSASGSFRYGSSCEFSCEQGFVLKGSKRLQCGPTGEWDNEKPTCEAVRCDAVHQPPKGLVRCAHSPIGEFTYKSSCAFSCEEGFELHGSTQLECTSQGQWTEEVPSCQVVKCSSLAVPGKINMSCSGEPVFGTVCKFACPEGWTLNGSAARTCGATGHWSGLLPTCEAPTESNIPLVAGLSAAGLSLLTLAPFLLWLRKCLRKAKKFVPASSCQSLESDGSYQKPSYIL
Sequence of human Thyroid Receptor alpha (THRa1), THRA (gene 7067) (P10827 whole entry, looked up, the tested form may be a part): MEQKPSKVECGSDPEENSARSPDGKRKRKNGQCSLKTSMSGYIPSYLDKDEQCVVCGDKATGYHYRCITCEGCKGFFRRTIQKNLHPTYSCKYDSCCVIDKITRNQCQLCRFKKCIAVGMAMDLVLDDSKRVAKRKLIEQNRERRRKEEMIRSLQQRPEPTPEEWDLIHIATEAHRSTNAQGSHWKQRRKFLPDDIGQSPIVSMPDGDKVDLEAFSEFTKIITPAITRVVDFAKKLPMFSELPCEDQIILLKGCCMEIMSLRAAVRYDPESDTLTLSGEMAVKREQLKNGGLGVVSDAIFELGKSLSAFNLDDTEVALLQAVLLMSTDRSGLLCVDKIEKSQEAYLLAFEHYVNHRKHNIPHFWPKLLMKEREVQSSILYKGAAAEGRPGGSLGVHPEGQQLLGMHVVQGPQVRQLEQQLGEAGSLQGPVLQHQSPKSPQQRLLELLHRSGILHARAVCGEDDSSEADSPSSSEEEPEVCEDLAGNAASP
Sequence of human Vitamin D Receptor (VDR), VDR (gene 7421) (P11473 whole entry, looked up, the tested form may be a part): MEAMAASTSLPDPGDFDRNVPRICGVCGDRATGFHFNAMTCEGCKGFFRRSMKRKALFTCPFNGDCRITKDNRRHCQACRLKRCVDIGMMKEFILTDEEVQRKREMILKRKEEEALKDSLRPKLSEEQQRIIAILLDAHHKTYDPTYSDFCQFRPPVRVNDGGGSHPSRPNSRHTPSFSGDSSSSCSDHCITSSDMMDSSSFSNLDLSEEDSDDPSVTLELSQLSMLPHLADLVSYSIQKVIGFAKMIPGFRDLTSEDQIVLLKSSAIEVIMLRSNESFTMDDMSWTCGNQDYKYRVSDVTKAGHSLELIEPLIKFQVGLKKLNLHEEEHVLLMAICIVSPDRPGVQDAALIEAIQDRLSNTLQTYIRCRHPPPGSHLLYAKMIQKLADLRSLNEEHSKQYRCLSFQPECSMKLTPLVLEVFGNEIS
Sequence of human RAR-related Orphan Receptor gamma (RORg), RORC (gene 6097) (P51449 whole entry, looked up, the tested form may be a part): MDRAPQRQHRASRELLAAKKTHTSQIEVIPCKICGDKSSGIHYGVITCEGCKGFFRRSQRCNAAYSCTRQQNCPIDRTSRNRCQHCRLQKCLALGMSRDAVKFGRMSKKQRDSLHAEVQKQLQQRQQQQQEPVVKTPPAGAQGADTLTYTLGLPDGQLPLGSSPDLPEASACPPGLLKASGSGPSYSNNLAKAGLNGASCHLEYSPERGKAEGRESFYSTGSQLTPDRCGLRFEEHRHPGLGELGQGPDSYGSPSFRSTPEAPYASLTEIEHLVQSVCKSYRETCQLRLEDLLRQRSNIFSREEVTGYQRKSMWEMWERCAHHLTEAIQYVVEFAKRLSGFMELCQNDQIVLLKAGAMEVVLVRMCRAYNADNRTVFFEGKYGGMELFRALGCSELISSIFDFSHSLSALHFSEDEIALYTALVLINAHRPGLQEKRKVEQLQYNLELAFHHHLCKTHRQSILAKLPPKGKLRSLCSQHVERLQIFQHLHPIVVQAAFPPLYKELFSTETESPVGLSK

CCCCCCOC(=O)c1ccccc1C(=O)OCCCCCC
active: [5] 29.1 µM | [8] 31.1 µM | [10] 15.1 µM | [12] 29.3 µM
not listed: [15] | [16] | [17] | [18] | [19]
inactive: all other assays above

Cc1ccccc1CO[C@@H]1C[C@@]2(C(C)C)CC[C@]1(C)O2
active: [10] 31.3 µM
not listed: [18] | [19]
inactive: all other assays above

c1ccc(-c2ccccc2)cc1
active: [2] 110 µM
not listed: [15] | [16] | [17] | [18] | [19]
inactive: all other assays above

Nn1cnnc1
not listed: [1] | [2] | [15] | [19]
inactive: all other assays above

CC(C)C(=O)OCC(C)(C)C(OC(=O)C(C)C)C(C)C (stereo not drawn)
not listed: [1] | [15] | [16] | [17] | [18]
inactive: all other assays above

Cc1ccccc1O
not listed: [2] | [16] | [17] | [18] | [19]
inactive: all other assays above

CCOP(=S)(OCC)SCSC(C)(C)C
active: [2] 25.7 µM and 24.6 µM | [7] 32.5 µM
not listed: [16] | [17] | [19]
inactive: all other assays above

CC1=C2C[C@H]3[C@@H](CC=C4C[C@@H](O)CC[C@@]43C)[C@@H]2CC[C@]12O[C@@H]1C[C@H](C)CN[C@H]1[C@H]2C
active: [5] 2.82 µM | [16] 4.9 µM
not listed: [1] | [2] | [15] | [18] | [19]
inactive: all other assays above
